A short description of experiment [1]: qHTS assay to identify small molecule agonists of the hypoxia (HIF-1) signaling pathway (AID 1224846; active means well fitted activation curve with a large enough effect in the signal ratio in the repeat runs, not every such curve was filed as active; the % refers to the signal ratio; further: on the % scale 0 is the no-effect control and ±100 the full control effect). A digest of the protocol:
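In ME-180 cells bearing an HRE-bla construct, 17 h treatment with DMSO-dissolved compounds at 37C was followed by CCF4-AM loading to quantify reporter induction.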
For orientation: Quantitative high-throughput screening tests each substance at several concentrations.

Experiment [2] is described as follows: qHTS assay to identify small molecule agonists of H2AX - cell viability counter screen (AID 1224847; calls by dose curve; further: nearly all actives have a fitted effect of over 30% in size; further: potency means the concentration at half of the fitted maximal effect). Summed up: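 Wild-type CHO-K1 cells (10% FBS medium) were plated overnight at 37C, exposed to compounds at 15 concentrations for 3 hr at 37C (0.76% DMSO final), and viability was read as CellTiter-Glo luminescence after 30 min at room temperature.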
A short description of experiment [3]: qHTS assay to identify small molecule agonists of the estrogen related receptor (ERR) signaling pathway from Tox21 library (AID 1224849; calls by dose curve; further: on the % scale 0 is the no-effect control and ±100 the full control effect; nearly all actives have a fitted effect of over 15% in size). To be noted: ERR reporter cell line, ONE-Glo luciferase, 18 h; at 92.4 µM (top of the series) unless noted. A digest of the protocol: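 Reporter cells (ERR, NTP source) treated with Tox21 10K compounds 18 h, 37 C. Readout: ONE-Glo luminescence, 30 min RT.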

A short description of experiment [4]: qHTS RealTime-Glo MT Cell Viability Assay in HepG2 cells - 24 hour (AID 1224867). Further: nearly all actives have a fitted effect of over 50% in size. Further: potency means the concentration at half of the fitted maximal effect. Summed up: (§1)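 Cells + NanoLuc/prosubstrate dispensed (600 cells/well) → 5 h at 37 C/5% CO2 → compounds in DMSO transferred → 40 h incubation at 37 C, luminescence read at 0, 8, 16, 24, 32, 40 h.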
The nature of experiment [5]: A CellTox Green Cytotoxicity Assay to monitor cytotoxicity in HEK293 cells - 0 hour (AID 1224869). Further: on the % scale 0 is the no-effect control and ±100 the full control effect; nearly all actives have a fitted effect of over 50% in size. A digest of the protocol:
(§2)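 Homogeneous no-lysis format: HEK293 cell suspension mixed with CellTox Green reagent, seeded, incubated 5 h at 37 C/5% CO2, then dosed by pintool with compound in DMSO.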

Experiment [6] can be described thus: qHTS RealTime-Glo MT Cell Viability Assay in HepG2 cells - 40 hour (AID 1224870). Further: nearly all actives have a fitted effect of over 50% in size. Further: potency means the concentration at half of the fitted maximal effect. A digest of the protocol: (§3)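 HepG2 cells (600/well) mixed with RealTime-Glo MT reagent, settled 5 h at 37 C/5% CO2 before compound addition. Nonlytic NanoLuc luminescence from viable-cell prosubstrate reduction read repeatedly during 40 h treatment at 37 C.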
A short description of experiment [7]: A CellTox Green Cytotoxicity Assay to monitor cytotoxicity in HEK293 cells - 40 hour (AID 1224871). Further: nearly all actives have a fitted effect of over 45% in size. Further: potency means the concentration at half of the fitted maximal effect. A digest of the protocol:
as §2

Experiment [8] can be described thus: qHTS RealTime-Glo MT Cell Viability Assay in HEK293 cells - 16 hour (AID 1224872). Further: nearly all actives have a fitted effect of over 50% in size. Further: potency means the concentration at half of the fitted maximal effect. A digest of the protocol:
(§4)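 Tox21 10K qHTS, HEK293, 600 cells/well, RealTime-Glo reagent co-dispensed with cells; 5 h preincubation, compound by pintool, 37 C, luminescence at 0–40 h.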

Experiment [9] can be described thus: qHTS RealTime-Glo MT Cell Viability Assay in HepG2 cells - 8 hour (AID 1224873). Further: on the % scale 0 is the no-effect control and ±100 the full control effect; nearly all actives have a fitted effect of over 55% in size. Summed up: as §3
Experiment [10] is described as follows: A CellTox Green Cytotoxicity Assay to monitor cytotoxicity in HEK293 cells - 24 hour (AID 1224875). Further: on the % scale 0 is the no-effect control and ±100 the full control effect; nearly all actives have a fitted effect of over 45% in size. Summed up: as §2
The nature of experiment [11]: A CellTox Green Cytotoxicity Assay to monitor cytotoxicity in HepG2 cells - 16 hour (AID 1224876). Further: on the % scale 0 is the no-effect control and ±100 the full control effect; nearly all actives have a fitted effect of over 45% in size. A digest of the protocol: (§5)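 Fluorescent DNA-binding dye, 600 HepG2 cells/well, 5 h preincubation then compound in DMSO; same plates read at 0–40 h, 37 C.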
Experiment [12] can be described thus: qHTS RealTime-Glo MT Cell Viability Assay in HepG2 cells - 32 hour (AID 1224877). Further: nearly all actives have a fitted effect of over 55% in size. Further: potency means the concentration at half of the fitted maximal effect. A digest of the protocol: as §1
A short description of experiment [13]: A CellTox Green Cytotoxicity Assay to monitor cytotoxicity in HepG2 cells - 24 hour (AID 1224878). Further: nearly all actives have a fitted effect of over 45% in size. Further: potency means the concentration at half of the fitted maximal effect. On Cytotoxicity: on the % scale 0 is the no-effect control and ±100 the full control effect. A digest of the protocol: as §5
A short description of experiment [14]: A CellTox Green Cytotoxicity Assay to monitor cytotoxicity in HepG2 cells - 40 hour (AID 1224879). Further: nearly all actives have a fitted effect of over 40% in size. Further: potency means the concentration at half of the fitted maximal effect. A digest of the protocol: as §5
A short description of experiment [15]: qHTS assay to identify small molecule agonists of the hypoxia (HIF-1) signaling pathway - cell viability counter screen (AID 1224844; calls by dose curve; further: nearly all actives have a fitted effect of over 50% in size; further: potency means the concentration at half of the fitted maximal effect). Summed up: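 Same wells as the HIF-1 reporter screen; ME-180 cells carrying HRE-bla, 17 hr treatment at 37C; CellTiter-Glo luminescence read after 30 min at room temperature.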
Experiment [16] in a line: qHTS RealTime-Glo MT Cell Viability Assay in HEK293 cells - 32 hour (AID 1224868). Further: nearly all actives have a fitted effect of over 50% in size. Further: potency means the concentration at half of the fitted maximal effect. A digest of the protocol: as §4
Experiment [17] can be described thus: qHTS RealTime-Glo MT Cell Viability Assay in HEK293 cells - 40 hour (AID 1224874). Further: nearly all actives have a fitted effect of over 50% in size. Further: potency means the concentration at half of the fitted maximal effect. On max response: on the % scale 0 is the no-effect control and ±100 the full control effect. To be noted: RealTime-Glo luminescence; max response: hits give low values. Summed up:
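Measured as luminescence from the same continuously cultured HEK293 wells at successive time points (0, 8, 16, 24, 32, 40 h) after compound addition. Reagent present from seeding; dosing at 5 h; incubation 37 C.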

Experiment [18] can be described thus: qHTS assay to identify small molecule agonists of H2AX (AID 1224845; active means well fitted activation curve with a large enough effect in the signal ratio in the repeat runs, not every such curve was filed as active; the % refers to the signal ratio; further: on the % scale 0 is the no-effect control and ±100 the full control effect). Summed up:
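Wild-type CHO-K1 cells, plated overnight, exposed 3hr at 37C to 15 concentrations (0.76% DMSO final). Lysed, then HTRF anti-pH2AX (S139) cryptate and anti-H2AX-d2 antibodies, 24 hr room temperature; 665/620 nm emission read.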

A short description of experiment [19]: qHTS assay to identify small molecule antagonists of the estrogen related receptor (ERR) signaling pathway from Tox21 library (AID 1224848). A digest of the protocol:
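Compounds dissolved in DMSO are pin-transferred onto ERR reporter cells (2,000 per well) that have settled for 6 h at 37 C. Plates then incubate 18 h at 37 C before ONE-Glo luciferase reagent and a luminescence read 30 min later.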

Structures are written as SMILES. Values without a mark were called inactive. Results filed as inconclusive are left out. Activity calls are given as the source filed them. Unless noted, the call rests on the fitted dose curve; in most records, active means well fitted curve in the direction sought with a large enough effect in the repeat runs; inconclusive means weak or mixed curves; inactive means no such curve, though single readings can be large; an effect the other way counts as inactive or inconclusive.

`CC(C)(C)C(=O)C(Oc1ccc(Cl)cc1)n1ccnc1` (stereo unspecified): in experiment [1], the call was inactive. In addition, the Potency entry in experiment [2], in [4], in experiment [5], in experiment [6], in [7] and in [8] was “inactive” throughout. Moreover, the Potency entry in experiment [9], in experiment [10], in experiment [11], in [12], in experiment [13] and in [14] was “inactive” in each case. Besides, in [3], the activity change, positive = activation is -21.7% [at 42.5 µM].
On to `CC1=NN(c2ccc(C(=O)O)cc2)C(=O)C1`, for which the Potency entry in experiment [15], in experiment [2], in experiment [4], in [16], in [5] and in experiment [6] was “inactive” each time. The Potency result in experiment [7], in [8], in experiment [9], in experiment [10], in experiment [11] and in [12] was “inactive” in each case. For the same compound, the Potency result in experiment [13] and in experiment [14] was “inactive” throughout. Besides, the outcome in [1] was inactive. Moreover, the max response in experiment [17] is -25.1%.
With `CC(C)C(OC(=O)c1ccccc1)C(C)(C)COC(=O)c1ccccc1` (stereo unspecified), the Potency entry in experiment [15], in experiment [18], in experiment [4], in experiment [16], in experiment [5] and in [6] was “inactive” each time. Besides, the Potency result in [7], in [9], in experiment [10], in experiment [11], in experiment [12] and in [13] was “inactive” each time. Further, the compound was classed as inactive in experiment [1].
For the compound `Cc1cc(C(=C2C=CC(=Nc3ccc(S(=O)(=O)O)cc3S(=O)(=O)O)C=C2)c2ccc(Nc3ccc(S(=O)(=O)O)cc3)cc2)ccc1N`, the Potency entry in [15], in [2], in experiment [4], in [6], in experiment [7] and in [8] was “inactive” each time. Further, the Potency result in experiment [9], in experiment [11], in experiment [12] and in experiment [13] was “inactive” in each case. The call in [1] was inactive. Further, the max response in experiment [17] is -3.61%.
With `CC1(C)C2=CCCC(C)(C)[C@]23CC[C@H]1C3`, the Potency entry in experiment [15], in experiment [2], in experiment [4], in [16], in experiment [5] and in experiment [6] was “inactive” in each case. In addition, the Potency result in [8], in [9], in experiment [10], in experiment [11] and in experiment [12] was “inactive” in each case. Also, in experiment [1], the result was inactive. Also, the Potency in experiment [7] was 38.9 µM (active). Moreover, the max response in experiment [17] was -11.7%.
As for `CC[C@@H]([C@H](C)O)n1ncn(-c2ccc(N3CCN(c4ccc(OC[C@@H]5CO[C@@](Cn6cncn6)(c6ccc(F)cc6F)C5)cc4)CC3)cc2)c1=O`, the Potency result in [18], in experiment [5], in experiment [7], in experiment [10], in experiment [11] and in experiment [13] was “inactive” throughout. In addition, the result in experiment [1] was inactive. The Potency in [2] is 19.6 µM (active); in experiment [16], 3.01 µM (active); in experiment [8], 5.35 µM (active); in experiment [17] it was 5.35 µM (active).
For the compound `CC1=C(/C=C/C(C)=C\C=C\C(C)=C\C(=O)O)C(C)(C)CCC1`, the Potency in [15] and in experiment [7] was 49 µM (active) each time. For the same compound, the Potency entry in experiment [2], in [16], in experiment [5], in experiment [6], in experiment [8] and in experiment [9] was “inactive” each time. The Potency result in experiment [11] and in [13] was “inactive” throughout. Besides, the max response in [17] is -21.3%.
Consider `CCCCCCCC/C=C\CCCCCCCC(=O)OC(CO)CO`, for which the Potency result in experiment [15], in experiment [2], in experiment [4], in experiment [5], in [6] and in experiment [7] was “inactive” in each case. Also, the Potency result in experiment [8], in experiment [9], in experiment [11], in experiment [12] and in experiment [13] was “inactive” each time. Moreover, the compound was called inactive in experiment [1]. Further, the max response in [17] was 0.119%.
For `CO[C@@]12[C@H](COC(N)=O)C3=C(C(=O)C(C)=C(N)C3=O)N1C[C@@H]1N[C@@H]12`, the Potency is 9.52 µM (active) in experiment [15]; 8.41 µM (active) in experiment [19]; 6.01 µM (active) in experiment [4]; 0.848 µM (active) in experiment [16]; 5.35 µM (active) in [6]; 0.674 µM (active) in experiment [17]. Moreover, the Potency was 5.35 µM (active) in [12], 8.49 µM (active) in [13] and 6.74 µM (active) in experiment [14]. For the same compound, the Potency entry in experiment [2], in experiment [5], in experiment [7] and in [8] was “inactive” each time. The activity change, positive = activation in [3] was -55.2% [at 42.5 µM].
In the case of `CSc1ccc(Oc2ccc(S(N)(=O)=O)cc2CN(C)C)cc1C`, the Potency entry in experiment [15], in [18], in experiment [5], in experiment [6], in experiment [7] and in experiment [9] was “inactive” in each case. The Potency result in experiment [10] and in experiment [12] was “inactive” in each case. In experiment [1], the call was inactive. The figures for the Potency in experiment [19], in experiment [16] and in experiment [17] were 5.45 µM (active), 43.6 µM (active) and 38.9 µM (active), respectively. Moreover, the activity change, positive = activation in experiment [3] is -34.7%.

For the origin of these results see PubChem BioAssay (Tox21).
